In the library only some 3.8% were active in any assay of this set; here they are far more common.
HSF1 inhib = HSF1 inhibitors in luciferase reporter cells, primary screen, cell-based, NIH3T3, luminescence; NIH3T3-HGL HSE-luciferase, MG132-induced, luminescence 8 h; hits give low values; activity change, negative = inhibition, % at 7.5 µM (by protocol); 0.77% of 300,000 active; AID 2098, 2009;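 active means more than half of replicate wells show activity change below -50%, luminescence cut by over half; inconclusive means some wells, but at most half, below -50%; inactive means no replicate well below -50%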;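 further: luciferase reports HSF-1 transcriptional activity via heat shock element; 0% = median of DMSO wells and -100% = zero luminescence signal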
MITF act = activators of MITF-driven TRPM1 promoter reporter, primary screen, cell-based, SK-MEL-5, luciferase, single point; SK-MEL-5 TRPM1-promoter luciferase, 24 h; % of positive control, neutral wells = 0; activation, % at 12.5 µM; 0.75% of 300,000 active; AID 588334, 2011;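 active means mean activation of at least 80% with every replicate also reaching 80%; inconclusive means mean reaches 80% but some replicate falls short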;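 further: 0% = neutral control wells and 100% = parthenolide positive control wells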
HSF1 activator = HSF-1 activators, primary screen, NIH3T3-HGL cells, MG132 stress, luminescence, single point; NIH3T3-HGL HSF-1 luciferase reporter, 8 h; 100% = twice DMSO control signal; activation, % at 9 µM; 1.7% of 300,000 active; AID 504408, 2011;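 active means mean replicate activation of at least 50% with a set share of replicates each reaching 50%; inconclusive means only one of those two conditions met; inactive means mean below 50% and too few replicates reaching it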;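 further: 0% = median of the neutral control wells and 100% = twice that signal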
esBAF inh = Bmi1 luciferase reporter increase in mESCs, primary screen, esBAF inhibitor project, mouse ES cells, Bmi1 luciferase knock-in, single point | 24 h; 100% = twice the neutral-well signal | reporter increase, % at 12.5 µM | 2% of 350,000 active; in the data active means activation above about 40%; inconclusive means no clear call, values can overlap the other calls;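 further: 0% = median of the plate's neutral control wells and 100% = double that signal; a rise in the Bmi1 reporter signal indicates esBAF inhibition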
Wnt act = Wnt/beta-catenin pathway activators, primary screen, cell-based, plate reader, single point; Wnt/beta-catenin reporter cell assay, activator; activation, % at 9.35 µM; 1.2% of 300,000 active; AID 743398, 2014; in the data active means activation above about 30%, passing the limit was not always enough; inconclusive means no clear call, values can overlap the other calls;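 further: 0% = neutral control wells and 100% = positive control wells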
* hit, by the source's call; ? = inconclusive; . = not tested or not shown.

SMILES | HSF1 inhib | MITF act | HSF1 activator | esBAF inh | Wnt act
C[C@H](CO)N1C[C@H](C)[C@H](CN(C)C(=O)CCCN(C)C)OCCCC[C@H](C)Oc2ccc(NC(=O)NC3CCCCC3)cc2C1=O | . | . | . | -0.2 | .
C[C@@H]1CCCCO[C@@H](CN(C)Cc2ccc(Cl)c(Cl)c2)[C@H](C)CN([C@@H](C)CO)C(=O)c2cc(NC(=O)Nc3cccc4ccccc34)ccc2O1 | . | . | . | -8.8 | .
CO[C@@H]1CN(C)C(=O)c2cc(NS(C)(=O)=O)ccc2OC[C@H](C)N(C)C[C@@H]1C | . | . | . | -2.8 | .
COc1ccc(-c2noc(CCCCC(=O)N3CCN(c4cc(C)ccc4C)CC3)n2)cc1 | . | -50.2 | . | -74.2 | -3.3
COCC1CCCCN1C(=O)c1cc(COc2ccc3ncccc3c2)on1 (configuration not stated) | -71.7* | -25.9 | -78.9 | -12.6 | -3.5
O=C(Nc1nc(-c2cc3ccccc3oc2=O)cs1)c1ccco1 | 7.9 | . | 9.2 | 9.1 | 5.0
N#Cc1nc(-c2ccc(Cl)cc2)oc1NCc1ccco1 | 25.5 | 70.1 | 46.6 | 52.4* | 38.4*
Cc1cc2nc(-c3ccc[nH]c3=O)n(Cc3cccc(F)c3)c2cc1C | 3.6 | -2.3 | 23.5 | 7.7 | 3.9
COc1ccc(NC(=O)Nc2ccc3c(c2)CCC3)cc1OC | 0.9 | 21.2 | 13.3 | . | 1.7
CCN(CC)c1ccc(C(=O)Nc2ccccc2)cc1[N+](=O)[O-] | 9.7 | 87.1* | 43.2 | . | 13.0
C[C@@H]1CN([C@H](C)CO)C(=O)Cc2cc(NS(=O)(=O)c3ccccc3)ccc2O[C@H]1CN(C)C(=O)NC1CCCCC1 | . | . | . | -0.6 | .
Cc1ccc(C(CC(=O)c2ccco2)SCCO)cc1 (configuration not stated) | 19.5 | 24.1 | 39.1 | 36.1 | 37.0*
NNC(=O)c1ccc([N+](=O)[O-])c(CS(=O)(=O)c2ccc(Cl)cc2)c1 | 27.7 | -0.3 | 57.4* | . | .
Cc1ccc(Sc2ccc(NC(=O)CCl)cc2)c(C)c1 | 41.0 | . | 75.7* | . | -1.4
Cc1ccc(NC(=O)CSc2ncccc2C(=O)Oc2cccc([N+](=O)[O-])c2)cc1Cl | 32.4 | 30.2 | 82.2* | . | 19.6
Cc1noc(C)c1NC(=O)N[C@H]1CC[C@H](CCNC(=O)C2CCOCC2)O[C@H]1CO | . | . | . | -2.6 | .
O=C(CC(=O)c1ccccc1)Nc1ccc(Cl)cc1 | 19.6 | 111.2* | 31.7 | ? | 14.1
CCC(=O)N(C)C[C@@H]1Oc2ncc(C#CC(C)C)cc2C(=O)N([C@H](C)CO)C[C@@H]1C | . | . | . | 0.9 | .
COc1cc(C)ccc1OCCOc1ccccc1Cl | 21.5 | 90.3* | 44.3 | 76.7* | .
CC(=O)Nc1ccc(NC(=O)c2cc(-c3ccc(C)cc3O)n[nH]2)cc1 | -0.7 | 18.7 | 5.6 | 8.3 | 10.5
COc1ccc(S(=O)(=O)Nc2ccc3c(c2)C(=O)N([C@@H](C)CO)C[C@@H](C)[C@H](CN(C)Cc2ccncc2)OCCCC[C@H](C)O3)cc1 | . | . | . | 1.3 | .
Clc1ccc(CCNc2nc3ccccc3n3nnnc23)cc1 | 26.0 | . | 51.3* | 6.9 | -1.0
COc1ccc2oc(-c3ccco3)cc(=O)c2c1 | 21.1 | 77.8 | 12.9 | 19.7 | 38.2*
Clc1ccsc1-c1ccc2ccccc2n1 | 11.8 | 51.2 | 23.0 | 49.2* | 38.9*
COc1ccccc1NC(=O)CCC(=O)Nc1nnc(C2CCCCC2)s1 | 1.5 | -3.1 | 29.8 | 1.8 | 34.5*
SMILES | HSF1 inhib | MITF act | HSF1 activator | esBAF inh | Wnt act
O=c1c(Cl)c(Cl)cnn1-c1ccccc1 | -96.3* | -87.6 | -96.1 | . | .
Cc1ccc(S[C@@H](CCN2CC[C@H](C)CCC2=O)c2ccccc2)cc1 | 7.0 | -4.5 | 37.4 | 11.2 | -9.2
COc1ccc(C(=O)Cc2ccccc2C(=O)O)cc1 | . | -2.7 | . | . | 4.0
COc1ccc(-c2ccc(C(=O)Nc3ccc(Cl)cc3)c3occc23)c(C)c1 | . | . | . | 79.8* | 4.7
COc1cccc2cc(-c3cn4ccc(C)cc4n3)c(=O)oc12 | 16.1 | 72.5 | 42.2 | 104.6* | .
c1ccc(CNc2nc(-c3ccccc3)nc3ccccc23)cc1 | 12.2 | . | 25.6 | -4.5 | -2.2
c1ccc2nc(-c3nccs3)ccc2c1 | 13.8 | 90.8* | 17.8 | . | 7.8
Cn1c(-c2ccc(F)cc2)cnc1NCc1cc2c(cc1[N+](=O)[O-])OCO2 | 1.9 | -6.5 | -1.2 | . | 3.9
COc1ccc2c(c1)-c1nc(/N=C/c3c(O)ccc4ccccc34)sc1CC2 | 39.2 | -6.5 | 63.4* | . | 3.9
O=C(C[C@H]1C[C@@H]2c3cc(NS(=O)(=O)c4ccc(F)cc4)ccc3O[C@@H]2[C@H](CO)O1)NCc1ccccn1 | . | . | . | -2.6 | .
O=C(N[C@H]1CC[C@H](CCNS(=O)(=O)c2ccc(F)cc2)O[C@@H]1CO)c1cnccn1 | . | . | . | 6.3 | .
COc1ccc(Nc2nc(-c3ccc(OC)cc3)cs2)cc1 | 3.5 | 94.5* | 10.4 | . | -0.1
O=C(CCNC(=O)c1ccccc1Cl)Nc1nc(-c2ccccc2Cl)cs1 | 7.3 | 6.1 | -0.6 | 55.1* | 4.9
O=CNc1ccc2c(c1)Cc1cc([N+](=O)[O-])ccc1-2 | . | 8.3 | . | 15.9 | -1.8
CCCCn1c(N)c(Sc2ccc(C)cc2)c(=O)[nH]c1=O | 4.3 | -9.8 | 21.5 | -10.8 | .
COc1cccc(NC(=O)Nc2nnc(Cc3ccccc3F)s2)c1 | -67.5* | . | -74.1 | 8.4 | 1.8
O=C(Nc1ccc(F)c(Cl)c1)c1nsc(Cl)c1Cl | 29.3 | 66.5 | 42.6 | 59.7* | -2.7
CN1CCN(/N=C/c2ccc(OCc3ccccc3)cc2)CC1 | -0.6 | 85.3* | -17.4 | 39.8 | 16.5
Clc1ccc(Nc2nc(-c3ccncc3)cs2)cc1 | 4.8 | 75.8 | 17.8 | 29.5 | .
O=C(C[C@@H]1C[C@H]2c3cc(NC(=O)c4cccnc4)ccc3O[C@H]2[C@H](CO)O1)NCCc1ccccc1 | . | . | . | 3.0 | .
Oc1ccccc1-c1cc(-c2ccccc2)n[nH]1 | . | 51.8 | . | 18.3 | 53.3*
C#CCN(CC=C)C(=O)CCc1nnc(COc2ccccc2)o1 | 10.7 | 38.5 | 35.2 | 58.9* | -5.9
Cc1ccc(S(=O)(=O)N(C)C[C@H]2Oc3ccc(NC(=O)Cc4ccccc4)cc3CC(=O)N([C@@H](C)CO)C[C@@H]2C)cc1 | . | . | . | 3.5 | .
CNC[C@@H]1Oc2ccc(NS(=O)(=O)c3cn(C)cn3)cc2CC(=O)N([C@@H](C)CO)C[C@H]1C | . | . | . | -7.0 | .
CCNC(=S)Nc1ccc2ncoc2c1 | -3.1 | -3.8 | 9.0 | -2.4 | 0.8
CCOC(=O)c1cnn(-c2ccc(C(F)(F)F)cn2)c1N | 31.9 | 64.2 | 60.6* | 26.1 | 18.0

From PubChem
